This note sets out measurements from PubChem BioAssay.

A short description of test [1]: EMT-state selective cytotoxicity in co-culture – imaging, PC-3E GFP, TEM4-18 mCherry, primary screen (AID 1345086;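 active = compounds killing one labelled cell type while sparing the other, by normalised counts and ratio limits, not self-fluorescent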;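 for all read-outs here: cells exposed to compound for 72 h before imaging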;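 for red/green cell ratio (normalised): normalised mesenchymal count divided by normalised epithelial count so high means epithelial killing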). The settings on record: PC-3E GFP / TEM4-18 mCherry co-culture, imaging cell counts, at 1 µM; for red/green cell ratio (normalised): actives lie on both sides, counts scaled to control wells, 1 = unselective.
Test [2] in a line: viability loss with induced miR-34 in A549 – imaging, A549 dox-inducible miR-34, nuclei and caspase counts, primary screen (AID 1347080). The following applies: A549 miR-34 inducible, Hoechst nuclei count, 48 h.
Test [3] addresses NAD(+) hydrolase SARM1 (Homo sapiens) (UniProt Q6SZW1). The test can be described thus: blocking NAD cleavage by SARM1 SAM-TIR – cell lysate, NAD-Glo luminescence (AID 1508614;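 active = compound whose remaining NAD level is above about 45 nM, limit read from the data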;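 note: higher remaining NAD means stronger inhibition of SARM1 NADase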). The settings on record: SAM-TIR HEK293T lysate NADase, at 1 µM, stronger effect = higher value.
A short description of test [4]: MELAS cybrid and Rieske KO viability enhancers – cell-based, MELAS cybrids, Rieske KO mouse fibroblasts, CellTiter-Glo, primary screen (AID 1508586;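 active = mean z-score across replicates of 1.96 or higher in either the MELAS or the Rieske mutant cell line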;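 note: z relative to plate mean and SD of compound and empty wells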). The settings on record: low glucose. Background: In ATP-based viability assays light output follows the ATP content of the culture.
The nature of test [5]: galactose survival enhancers in mitochondrial complex I cybrids – cell-based, galactose medium, ATP luminescence, primary screen (AID 1645843;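 active = z-score of at least 1.8 in each of two replicates, scored against plate mean and spread of sample wells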;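 note: positive z means more ATP and so rescue of galactose-driven cybrid death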). The settings on record: complex I mutant cybrid cells, 72 h, stronger effect = higher value.
A short description of test [6]: P. berghei load reduction in hepatocytes – cell-based, HepG2, luciferase luminescence, HepG2 viability, primary screen (AID 624349; in the data active = parasite load remaining mostly below about 12%, no sharp cut-off; inactive = mostly above about 10%;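 note: 100% = mean of DMSO negative control wells on the same plate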). The following applies: P. berghei liver stage in HepG2, luciferase luminescence, concentration not given here; parasite load remaining: stronger effect = lower value; viability: measured here: HepG2 viability without parasites.
A short description of test [7]: compounds altering viability of human ES cells (AID 493140; call rule not given here;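 note: cells exposed to compounds for four days before counting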). The settings on record: human embryonic stem cell survival screen; stronger effect = higher value.
[8] abbreviates: measured here: epithelial PC-3E GFP cell survival.
The mark [9] stands for this setting: measured here: mesenchymal TEM4-18 mCherry cell survival.
Setting [10] is: stronger effect = lower value, cell number ratio, induced over uninduced.
The mark [11] stands for this setting: measured here: relative caspase fold change +Dox/-Dox.
Where [12] appears, read: measured here: total cells with miR-34 induction, stronger effect = lower value.
Where [13] appears, read: measured here: total cells without miR-34 induction.
Where [14] appears, read: MELAS cybrid survival, CellTiter-Glo 48 h, stronger effect = higher value.
Setting [15] is: Rieske KO mouse fibroblast survival, CellTiter-Glo 72 h.

Structures are written as SMILES. Several values for one entry are separate records, joined by “and”; a condition that tells them apart may be missing. Equal entries are not always repeated. Activity calls are given as the source filed them.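 Rule for the calls, unless noted: active = compounds whose cell count with miR-34 switched on is under 0.7 times the count with it off; inactive = the rest.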

NAD(+) hydrolase SARM1 (Homo sapiens), sequence (Q6SZW1 whole entry, looked up): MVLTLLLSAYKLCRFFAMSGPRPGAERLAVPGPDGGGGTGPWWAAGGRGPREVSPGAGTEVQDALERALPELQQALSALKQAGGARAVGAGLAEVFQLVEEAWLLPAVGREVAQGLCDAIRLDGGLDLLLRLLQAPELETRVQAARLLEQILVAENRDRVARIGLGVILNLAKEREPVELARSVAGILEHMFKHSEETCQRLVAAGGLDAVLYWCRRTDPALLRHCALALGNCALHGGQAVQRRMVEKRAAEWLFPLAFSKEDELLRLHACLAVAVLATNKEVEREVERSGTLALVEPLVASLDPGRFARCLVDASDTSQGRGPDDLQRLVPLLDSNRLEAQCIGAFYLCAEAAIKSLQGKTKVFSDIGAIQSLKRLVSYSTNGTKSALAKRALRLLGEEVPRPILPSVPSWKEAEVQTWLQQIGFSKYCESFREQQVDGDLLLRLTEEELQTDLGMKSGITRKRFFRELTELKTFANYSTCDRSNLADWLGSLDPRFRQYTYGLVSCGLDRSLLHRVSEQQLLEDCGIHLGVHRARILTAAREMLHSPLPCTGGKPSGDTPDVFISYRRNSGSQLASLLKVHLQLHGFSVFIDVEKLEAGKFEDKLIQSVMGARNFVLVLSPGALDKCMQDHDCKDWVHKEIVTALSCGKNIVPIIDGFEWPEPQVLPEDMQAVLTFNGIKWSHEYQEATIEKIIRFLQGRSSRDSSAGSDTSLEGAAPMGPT

`CC(=O)Nc1ccc(OC(C)=O)cc1`: the red/green cell ratio (normalised) in test [1] is 0.87 (inactive). For the same molecule, the normalised cell number turned out to be 1.25 in test [1] (setting [8]) and 1.09 in test [1] (setting [9]). Also, the fold change in test [2] (setting [10]) was 0.883 (inactive); in test [2] (setting [11]), 1.21. The cell count is 8510 in test [2] (setting [12]) and 9640 in test [2] (setting [13]). The remaining NAD in test [3] is 10 nM (inactive).
Consider `Nc1ccn(C2CSC(CO)O2)c(=O)n1` (stereo not given), for which the red/green cell ratio (normalised) in test [1] was 1 (inactive). In addition, the results for the normalised cell number in test [1] (setting [8]) and in test [1] (setting [9]) were 1.14 and 1.13, respectively. In addition, the fold change is 0.986 (inactive) and 0.882 (inactive) in test [2] (setting [10]); 1.5 and 0.897 in test [2] (setting [11]). Besides, the cell count in test [2] (setting [12]) was 10000 and 7840; in test [2] (setting [13]) it was 10200 and 8880. Further, the results for the z-score in test [4] (setting [14]), in test [4] (setting [15]) and in test [5] were -0.261 (inactive), 0.414 and 1.16 (inactive), respectively.
On to `CC1(C)C(C=C(Cl)Cl)C1C(=O)OCc1cccc(Oc2ccccc2)c1` (stereo not given), for which the red/green cell ratio (normalised) in test [1] is 0.81 (inactive). In addition, the normalised cell number in test [1] (setting [8]) was 1.23; in test [1] (setting [9]), 1. Also, the fold change was 0.928 (inactive) in test [2] (setting [10]) and 0.968 in test [2] (setting [11]). Moreover, the cell count in test [2] (setting [12]) was 8290; in test [2] (setting [13]), 8930. Moreover, the remaining NAD in test [3] is 10 nM (inactive).
Regarding `CC(=O)C1C(=O)C=C(C)OC1=O` (stereo not given), in test [1], the red/green cell ratio (normalised) is 1.08 (inactive). Also, the figures for the normalised cell number in test [1] (setting [8]) and in test [1] (setting [9]) were 0.99 and 1.07, respectively. Moreover, the fold change was 0.96 (inactive) in test [2] (setting [10]) and 0.723 in test [2] (setting [11]). Besides, the cell count in test [2] (setting [12]) was found to be 9120; in test [2] (setting [13]), 9500. Further, in test [3], the remaining NAD is 10 nM (inactive).
Regarding `NC(=O)C(c1ccccc1)(c1ccccc1)C1CCN(CCc2ccc3c(c2)CCO3)C1` (stereo not given), the red/green cell ratio (normalised) in test [1] is 1.14 (inactive). Also, the normalised cell number was determined as 1.01 in test [1] (setting [8]) and 1.15 in test [1] (setting [9]). Moreover, the fold change in test [2] (setting [10]) is 0.961 (inactive) and 0.867 (inactive) and 0.884 (inactive); in test [2] (setting [11]), 1.17 and 0.544 and 0.774. Further, the cell count in test [2] (setting [12]) was 7990 and 7300 and 7280; in test [2] (setting [13]), 8310 and 8420 and 8230. Further, the z-score in test [4] (setting [14]) is 0.59 (inactive) and -0.239 (inactive); in test [4] (setting [15]), 0.395 and -0.187; in test [5], -0.58 (inactive).
One may read the viability as a read-out of living cells in per cent, often relative to untreated cells. As for `CC(C)N1CCN(c2ccc(OC[C@H]3CO[C@](Cn4cncn4)(c4ccc(Cl)cc4Cl)O3)cc2)CC1`, in test [6], the parasite load remaining was 37.3% (inactive). Besides, the viability in test [6] turned out to be 97.4%. Moreover, the red/green cell ratio (normalised) in test [1] was 0.77 (inactive). The normalised cell number in test [1] (setting [8]) is 1.12; in test [1] (setting [9]), 0.87. Besides, the fold change in test [2] (setting [10]) was 0.864 (inactive); in test [2] (setting [11]) it was 1.54. Further, the cell count in test [2] (setting [12]) was found to be 9020; in test [2] (setting [13]) it was 10400. Further, the z-score is -0.379 (inactive) in test [4] (setting [14]) and 0.124 in test [4] (setting [15]). Besides, the remaining NAD in test [3] was 10 nM (inactive).
In the case of `Cc1cc(-c2ccc(N=Nc3ccc4c(S(=O)(=O)O)cc(S(=O)(=O)O)c(N)c4c3O)c(C)c2)ccc1N=Nc1ccc2c(S(=O)(=O)O)cc(S(=O)(=O)O)c(N)c2c1O`, the red/green cell ratio (normalised) in test [1] was 0.96 (inactive). Besides, the normalised cell number in test [1] (setting [8]) was 0.99; in test [1] (setting [9]) it was 0.95. Besides, the values for the fold change in test [2] (setting [10]) and in test [2] (setting [11]) were 0.905 (inactive) and 0.718, respectively. The cell count in test [2] (setting [12]) came out at 8810; in test [2] (setting [13]), 9740. The remaining NAD in test [3] is 10 nM (inactive).
On to `C=COCC(F)(F)F`, for which the red/green cell ratio (normalised) in test [1] was 0.85 (inactive). In addition, the results for the normalised cell number in test [1] (setting [8]) and in test [1] (setting [9]) were 1.12 and 0.96, respectively. For the same molecule, the fold change in test [2] (setting [10]) was 0.911 (inactive); in test [2] (setting [11]), 0.971. Moreover, the cell count in test [2] (setting [12]) stood at 9000; in test [2] (setting [13]), 9870. Also, in test [3], the remaining NAD is 10 nM (inactive).
As to `C=CCOC(Cn1ccnc1)c1ccc(Cl)cc1Cl` (stereo not given), the survival in test [7] was 5.75 (inactive). Further, the parasite load remaining in test [6] was 62.3% (inactive) and 49.7% (inactive). In test [6], the viability is 79.2% and 101%. In test [1], the red/green cell ratio (normalised) is 1.13 (inactive). In addition, the normalised cell number in test [1] (setting [8]) came to 1.28; in test [1] (setting [9]), 1.45. The fold change was 0.977 (inactive) and 1.23 (inactive) in test [2] (setting [10]); 0.912 and 0.451 in test [2] (setting [11]). Further, the cell count in test [2] (setting [12]) is 7830 and 4360; in test [2] (setting [13]), 8020 and 3550. The z-score in test [4] (setting [14]) was -0.315 (inactive); in test [4] (setting [15]) it was -1.27. Also, the remaining NAD in test [3] was 10 nM (inactive).
